{
  "source": "PubChem BioAssay (EPA / NIEHS)",
  "note": "The source made the active and inactive calls. How the source made its calls: active means hit-call score of the fitted dose curve at least 0.9, where 1 is the maximum; inactive means score below 0.9.",
  "data": [
    {"assay": "CEETOX_H295R_CORTIC: CeeTox H295R High-throughput Steroidogenesis Assay for Corticosterone (CORTIC) (AID 2283437);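 further: corticosterone secreted into medium quantified by mass spectrometry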", "settings": "actives raise or lower the signal", "description": "CEETOX_H295R is a cell-based, multiplexed-readout assay that uses H295R, a human adrenal gland cell line, with measurements taken at 48 hours after chemical dosing in a 96-well plate.CEETOX_H295R_CORTIC is one of 23 assay component(s) measured or calculated from the CEETOX_H295R assay. It is designed to make measurements of hormone induction, a form of inducible reporter, as detected with absorbance signals by HPLC-MS-MS technology.Data from the assay component CEETOX_H295R_CORTIC was analyzed into 1 assay endpoint. This assay endpoint, CEETOX_H295R_CORTIC, was analyzed with bidirectional fitting relative to DMSO as the negative control and baseline of activity. Using a type of inducible reporter, gain or loss-of-signal activity using HPLC-MS-MS was used to understand synthesis of Corticosterone in H295R cell line at 48hr of chemical exposure. To generalize the intended target to other relatable targets, this assay endpoint is annotated to the steroid hormone intended target family, where the subfamily is glucocorticoids.\nCell culture and media preparation procedures were conducted in accordance with OECD Test No. 456 guidelines, with minor modifications. H295R cells (ATCC CRL-2128) were expanded for 5 passages and frozen in batches in liquid nitrogen. Prior to the steroidogenesis assay, H295R cells were thawed and passed at least 4 times. The maximum passage was 10. Cells were maintained in a 1:1 mixture of DMEM/F12 supplemented with 5ml/L ITS+ Premix (BD Bioscience) and 12.5 ml/L Nu-Serum (BD Bioscience). After seeding cells into 96-well plates at 50-60% confluency, cells were allowed to adhere overnight. Prior to chemical testing, culture medium was replaced with 175 uL medium containing 10 uM forskolin to stimulate steroidogenesis for 48 hours. Following prestimulation, forskolin medium was replaced with medium containing test chemical solubilized in DMSO (ensuring a final concentration of 0.1% DMSO). Test chemicals were incubated for 48 hours, then the medium was removed and split into 2 vials containing approximately 75uL each, and stored at -80 C prior to hormone analysis. For steroid quantification, media samples were shipped to OpAns, LLC (Durham, NC) on dry ice, and samples were thawed to room temperature prior to liquid-liquid extraction. Steroid hormones were extracted from media samples using methyl tertbutyl ether (MTBE). An extra derivatization with dansyl chloride was included for estrogen (estrone and estradiol) detection only. Steroid hormones were separated by HPLC, eluted using a reverse phase C18 gradient with electrospray positive ionization, followed by quantification by tandem mass spectrometry (MS/MS). Data were acquired on a MassHunter Workstation Acquisition version B03.01 (Agilent Technologies, Inc.) and processed using MassHunter Quantitative Analysis for QQQ. Accuracy was determined for each hormone analyte from 3 standards to determine upper and lower limits of quantification (ULOQ and LLOQ, respectively) using a 7-point standard curve. Precision and accuracy of the extraction and quantification methods were calculated as the percent relative standard deviation (%RSD) of the spiked standards and percent spiked standard recovered, respectively. […] Test medium was removed following chemical exposure, and cell viability was evaluated in the same wells by MTT. MTT procedures were as follows: after removal of test medium, 500 uL of 0.5 mg/ml of 3-[4,5-dimethylthiazol-2-y]2,5-diphenyltetrazoliumbromide solution was added to the cells. Following a 4-hour incubation at 37 C and 5% CO2 to allow formazan-crystal formation, the MTT solution was removed and blue formazan salt crystals were solubilized using 500uL anhydrous isopropanol with shaking for 20 minutes. Absorbance was read at 570 and 650nm using a Packard Fusion microplate reader. Background correction of absorbance units was used to determine percent change relative to controls. […]", "values": [
      {"molecule": "Clc1cc(Cl)c2c(c1)N=C1CCCCCN1C2", "outcome": "inactive"},
      {"molecule": "COc1cccc([C@H](O)C2CCN(CCc3ccc(F)cc3)CC2)c1OC", "AC50": "1.22 µM (active)"},
      {"molecule": "Oc1ccc2ccccc2c1", "outcome": "inactive"},
      {"molecule": "CCCCCCCC[Si](OCC)(OCC)OCC", "outcome": "inactive"},
      {"molecule": "O=c1c(-c2ccc(O)cc2)coc2cc(O)cc(O)c12", "outcome": "inactive"},
      {"molecule": "Clc1ccccc1C(c1ccccc1)(c1ccccc1)n1ccnc1", "AC50": "0.00195 µM (active)"},
      {"molecule": "CCCCCCCCN(C)CCCCCCCC", "outcome": "inactive"},
      {"molecule": "CCCCOC(=O)c1ccc(O)cc1", "outcome": "inactive"},
      {"molecule": "Cc1ccc2oc(CN(Cc3ccccc3)C(=O)Nc3c(F)cc(F)cc3F)c(-c3ccc(Cl)cc3)c2c1", "outcome": "inactive"},
      {"molecule": "NC(=O)c1nc(-c2cccc(-c3cc(F)ccc3OCC(F)(F)C(F)(F)F)c2)n[nH]1", "outcome": "inactive"},
      {"molecule": "CC(=O)N1CCN(c2ccc(OC[C@H]3CO[C@](Cn4ccnc4)(c4ccc(Cl)cc4Cl)O3)cc2)CC1", "AC50": "1.77 µM (active)"},
      {"molecule": "CN1C(=O)N(c2ccccc2Br)Cc2cnc(Nc3ccc4c(c3)OCC(CO)O4)nc21", "note": "(stereo not drawn)", "outcome": "inactive"},
      {"molecule": "O=C(Nc1ccc(Cl)cc1)Nc1ccc(Cl)c(Cl)c1", "outcome": "inactive"},
      {"molecule": "CCCCCCCCCCCC[N+](C)(C)C", "outcome": "inactive"},
      {"molecule": "Cc1c2ccccc2c(C)c2c1ccc1ccccc12", "outcome": "inactive"},
      {"molecule": "OC12N=C(c3ccccc3)SC1Cc1cc(Cl)ccc12", "note": "(stereo not drawn)", "AC50": "17.7 µM (active)"},
      {"molecule": "Cc1cc2c(cc1C(F)(F)F)N(C(=O)Nc1ccc(Oc3cccnc3C)nc1)CC2", "outcome": "inactive"},
      {"molecule": "CC(C)(c1cc(Br)c(O)c(Br)c1)c1cc(Br)c(O)c(Br)c1", "outcome": "inactive"},
      {"molecule": "O=C(O)Cn1c(=O)n(Cc2ccc(Br)cc2F)c(=O)c2ccc(Cl)cc21", "outcome": "inactive"},
      {"molecule": "C[C@]12CC[C@@H]3c4ccc(O)cc4CC[C@H]3[C@@H]1CC[C@H]2O", "AC50": "2.13 µM (active)"},
      {"molecule": "CC(C)(C)c1cc(/C=C2\\SC(N)=NC2=O)cc(C(C)(C)C)c1O", "AC50": "0.754 µM (active)"},
      {"molecule": "Cc1oc2c(NC(=O)c3c(Cl)cccc3Cl)cccc2c1C(C)(C)O", "outcome": "inactive"},
      {"molecule": "O=C1CCC(C2CCCCC2)CC1", "outcome": "inactive"}
    ]}
  ]
}
